Source: the supplement of paper PMC10849652
About 8,800 targets were measured; listed, in parts, are those with a hit and a random draw of the rest. About 0.5% of all pairs of compound and target were hits.

Legend:
Assay in all cases: log2 fold change, soluble protein after heating vs DMSO (PISA); higher = thermal stabilisation; K562 lysate, 10 uM; active = over 0.2 and 3.5 SD of the protein, either way, in both replicates (recomputed)
lapatinib = compound: CS(=O)(=O)CCNCc1ccc(-c2ccc3ncnc(Nc4ccc(OCc5cccc(F)c5)c(Cl)c4)c3c2)o1 [lapatinib]
Outline: (§1)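 K562 pellets were dounce-homogenised in PBS pH 7.4 with 1 mM MgCl2, and the crude extract at 1 mg/mL protein was treated with 10 μM compound for 30 min. Aliquots were heated for 3 min across 48°C-58°C, pooled, and brought to 0.5% NP-40 at 4°C; soluble protein was the supernatant after 21,000xg for 90 min. Soluble protein was quantified by TMTpro 16plex LC-MS/MS with channel sums equalised, and reported as log2 fold change in thermal stability against DMSO controls, with values from duplicates.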

pictilisib = compound: CS(=O)(=O)N1CCN(Cc2cc3nc(-c4cccc5[nH]ncc45)nc(N4CCOCC4)c3s2)CC1 [pictilisib]
Outline: as §1

crizotinib = compound: C[C@@H](Oc1cc(-c2cnn(C3CCNCC3)c2)cnc1N)c1c(Cl)ccc(F)c1Cl [crizotinib]
Outline: as §1

[1] = compound: C[C@H](C1=CC=C(C=C1)C(=O)NC2=C3C=CNC3=NC=C2)N
Outline: as §1

duvelisib = compound: C[C@H](Nc1ncnc2nc[nH]c12)c1cc2cccc(Cl)c2c(=O)n1-c1ccccc1 [duvelisib]
Outline: as §1

gandotinib = compound: Cc1cc(Nc2cc(CN3CCOCC3)c3nc(C)c(Cc4ccc(Cl)cc4F)n3n2)n[nH]1 [gandotinib]
Outline: as §1

tozasertib = compound: Cc1cc(Nc2cc(N3CCN(C)CC3)nc(Sc3ccc(NC(=O)C4CC4)cc3)n2)n[nH]1 [tozasertib]
Outline: as §1

doramapimod = compound: Cc1ccc(-n2nc(C(C)(C)C)cc2NC(=O)Nc2ccc(OCCN3CCOCC3)c3ccccc23)cc1 [doramapimod]
Outline: as §1

bafetinib = compound: Cc1ccc(NC(=O)c2ccc(CN3CC[C@H](N(C)C)C3)c(C(F)(F)F)c2)cc1Nc1nccc(-c2cncnc2)n1 [bafetinib]
Outline: as §1

[2] = compound: Cc1cccc(CC(=O)N2CCc3c2ccc(-c2cn(C)c4ncnc(N)c24)c3F)n1
Outline: as §1

Measured: log2 fold change

SHCBP1 (UniProt Q8NEM2)
inactive: lapatinib 0.061 | pictilisib 0.046 | crizotinib -0.029 | [1] -0.043 | duvelisib 0.028 | gandotinib -0.031 | tozasertib 0.059 | doramapimod 0.028 | bafetinib -0.073 | [2] 0.078

SPATA5 (UniProt Q8NB90)
Chain of UniProt Q8NB90 (Q8NB90 whole entry, looked up): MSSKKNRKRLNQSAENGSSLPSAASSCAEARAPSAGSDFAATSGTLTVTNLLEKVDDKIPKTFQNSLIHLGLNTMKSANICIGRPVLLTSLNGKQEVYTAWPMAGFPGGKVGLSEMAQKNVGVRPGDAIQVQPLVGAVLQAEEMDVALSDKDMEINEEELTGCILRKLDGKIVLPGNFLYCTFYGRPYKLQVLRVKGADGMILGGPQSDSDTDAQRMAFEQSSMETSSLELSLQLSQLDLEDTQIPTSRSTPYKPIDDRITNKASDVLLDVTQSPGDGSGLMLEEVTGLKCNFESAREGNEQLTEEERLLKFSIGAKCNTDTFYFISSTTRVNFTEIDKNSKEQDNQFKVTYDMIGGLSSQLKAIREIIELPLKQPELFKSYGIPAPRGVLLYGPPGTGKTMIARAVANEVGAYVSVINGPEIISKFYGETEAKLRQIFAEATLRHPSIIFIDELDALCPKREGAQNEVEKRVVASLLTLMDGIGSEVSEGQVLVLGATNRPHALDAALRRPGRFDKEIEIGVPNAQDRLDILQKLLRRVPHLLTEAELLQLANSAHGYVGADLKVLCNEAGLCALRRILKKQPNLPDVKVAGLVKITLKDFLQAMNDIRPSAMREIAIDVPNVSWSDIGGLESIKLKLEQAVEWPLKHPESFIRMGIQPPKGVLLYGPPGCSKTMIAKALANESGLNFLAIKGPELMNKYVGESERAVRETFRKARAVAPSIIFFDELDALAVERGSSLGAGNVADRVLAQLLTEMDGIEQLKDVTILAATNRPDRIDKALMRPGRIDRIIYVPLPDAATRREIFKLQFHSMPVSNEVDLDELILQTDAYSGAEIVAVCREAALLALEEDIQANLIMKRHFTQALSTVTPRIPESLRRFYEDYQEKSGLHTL
inactive: lapatinib -0.017 | pictilisib -0.009 | crizotinib -0.046 | [1] -0.027 | duvelisib -0.015 | gandotinib -0.13 | tozasertib 0.02 | doramapimod -0.017 | bafetinib -0.05 | [2] 0.034

SMC2 (UniProt O95347)
Chain of UniProt O95347 (O95347 whole entry, looked up): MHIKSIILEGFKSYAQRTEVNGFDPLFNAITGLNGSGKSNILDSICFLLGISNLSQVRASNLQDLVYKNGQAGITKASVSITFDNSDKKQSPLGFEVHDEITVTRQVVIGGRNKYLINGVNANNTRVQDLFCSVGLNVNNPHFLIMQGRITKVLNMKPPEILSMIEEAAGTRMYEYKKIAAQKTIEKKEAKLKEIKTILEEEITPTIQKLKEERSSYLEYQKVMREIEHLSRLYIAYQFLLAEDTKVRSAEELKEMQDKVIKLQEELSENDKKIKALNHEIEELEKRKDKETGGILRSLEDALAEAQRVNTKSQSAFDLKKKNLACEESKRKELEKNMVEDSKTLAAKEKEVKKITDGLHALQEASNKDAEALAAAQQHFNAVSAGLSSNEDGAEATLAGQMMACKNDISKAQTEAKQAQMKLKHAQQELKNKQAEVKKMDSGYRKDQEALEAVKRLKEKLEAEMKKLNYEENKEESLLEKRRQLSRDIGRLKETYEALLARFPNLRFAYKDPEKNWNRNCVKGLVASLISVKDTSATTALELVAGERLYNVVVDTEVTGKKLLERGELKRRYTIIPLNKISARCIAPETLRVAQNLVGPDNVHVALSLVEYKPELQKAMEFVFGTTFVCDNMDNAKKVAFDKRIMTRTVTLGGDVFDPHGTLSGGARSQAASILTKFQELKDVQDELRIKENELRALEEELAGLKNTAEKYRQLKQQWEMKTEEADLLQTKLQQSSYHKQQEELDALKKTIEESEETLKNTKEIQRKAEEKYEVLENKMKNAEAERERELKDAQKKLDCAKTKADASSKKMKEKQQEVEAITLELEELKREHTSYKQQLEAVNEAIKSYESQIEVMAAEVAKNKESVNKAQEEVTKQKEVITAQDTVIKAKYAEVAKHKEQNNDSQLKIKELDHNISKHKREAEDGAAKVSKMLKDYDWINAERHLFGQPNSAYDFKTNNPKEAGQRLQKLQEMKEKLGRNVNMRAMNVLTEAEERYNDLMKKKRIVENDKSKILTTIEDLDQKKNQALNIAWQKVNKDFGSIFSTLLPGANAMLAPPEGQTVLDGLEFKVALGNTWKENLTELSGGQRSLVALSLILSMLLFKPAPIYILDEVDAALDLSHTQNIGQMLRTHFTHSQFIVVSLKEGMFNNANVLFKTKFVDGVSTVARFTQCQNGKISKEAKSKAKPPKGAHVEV
inactive: lapatinib -0.019 | pictilisib 0.013 | crizotinib -0.028 | [1] 0.121 | duvelisib -0.009 | gandotinib -0.177 | tozasertib 0.014 | doramapimod 0.037 | bafetinib -0.02 | [2] -0.059

SHKBP1 (UniProt Q8TBC3)
Chain of UniProt Q8TBC3 (Q8TBC3 whole entry, looked up): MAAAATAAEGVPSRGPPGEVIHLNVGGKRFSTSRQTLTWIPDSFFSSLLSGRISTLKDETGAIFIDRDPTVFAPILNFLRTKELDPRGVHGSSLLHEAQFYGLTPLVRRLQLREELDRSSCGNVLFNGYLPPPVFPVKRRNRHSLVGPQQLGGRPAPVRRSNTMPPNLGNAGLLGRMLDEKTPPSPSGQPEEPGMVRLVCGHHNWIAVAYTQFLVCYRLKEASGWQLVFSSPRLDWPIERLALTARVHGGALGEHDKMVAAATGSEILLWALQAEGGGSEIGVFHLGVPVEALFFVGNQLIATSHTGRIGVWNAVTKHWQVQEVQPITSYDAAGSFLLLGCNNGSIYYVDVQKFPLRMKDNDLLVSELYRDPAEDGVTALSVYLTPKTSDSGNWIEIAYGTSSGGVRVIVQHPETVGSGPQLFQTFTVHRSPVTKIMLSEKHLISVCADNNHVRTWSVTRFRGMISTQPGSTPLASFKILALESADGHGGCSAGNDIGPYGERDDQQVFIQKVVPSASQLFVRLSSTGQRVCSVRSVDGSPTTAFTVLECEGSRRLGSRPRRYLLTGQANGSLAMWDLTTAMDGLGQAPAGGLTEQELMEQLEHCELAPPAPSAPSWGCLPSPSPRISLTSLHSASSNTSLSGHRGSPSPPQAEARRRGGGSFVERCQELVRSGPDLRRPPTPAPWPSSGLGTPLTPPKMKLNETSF
inactive: lapatinib -0.027 | pictilisib -0.045 | crizotinib -0.009 | [1] -0.045 | duvelisib 0.055 | gandotinib 0.034 | tozasertib -0.009 | doramapimod 0.005 | bafetinib -0.04 | [2] 0.055

SRM (UniProt P19623)
active: duvelisib 0.716
inactive: lapatinib -0.015 | pictilisib -0.013 | crizotinib -0.048 | [1] -0.032 | gandotinib -0.036 | tozasertib 0.01 | doramapimod -0.017 | bafetinib -0.009 | [2] -0.033

STK38 (UniProt Q15208)
inactive: lapatinib -0.024 | pictilisib 0.061 | crizotinib 0.001 | [1] 0.017 | duvelisib 0.017 | gandotinib 0.159 | tozasertib 0.029 | doramapimod -0.001 | bafetinib -0.104 | [2] -0.071

SNRPD3 (UniProt P62318)
active: [1] -0.233
inactive: lapatinib -0.027 | pictilisib -0.06 | crizotinib 0.008 | duvelisib 0.052 | gandotinib 0.102 | tozasertib 0.028 | doramapimod 0.014 | bafetinib 0.069 | [2] 0.11

SYPL1 (UniProt Q16563)
Chain of UniProt Q16563 (Q16563 whole entry, looked up): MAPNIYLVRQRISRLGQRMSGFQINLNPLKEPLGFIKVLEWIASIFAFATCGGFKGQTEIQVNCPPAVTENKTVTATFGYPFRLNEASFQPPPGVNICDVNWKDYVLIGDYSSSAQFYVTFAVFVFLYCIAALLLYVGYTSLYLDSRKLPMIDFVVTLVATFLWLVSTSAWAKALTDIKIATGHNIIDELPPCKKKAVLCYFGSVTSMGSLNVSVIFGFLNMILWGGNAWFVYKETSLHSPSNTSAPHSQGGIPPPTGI
inactive: lapatinib 0.015 | pictilisib -0.025 | crizotinib -0.001 | duvelisib 0.004 | gandotinib 0.16 | tozasertib -0.028 | doramapimod -0.009 | bafetinib -0.034 | [2] 0.163
active: [1] -0.376

SPHK1 isoform 2 (UniProt Q9NYA1)
Chain of UniProt Q9NYA1 (Q9NYA1 whole entry, looked up): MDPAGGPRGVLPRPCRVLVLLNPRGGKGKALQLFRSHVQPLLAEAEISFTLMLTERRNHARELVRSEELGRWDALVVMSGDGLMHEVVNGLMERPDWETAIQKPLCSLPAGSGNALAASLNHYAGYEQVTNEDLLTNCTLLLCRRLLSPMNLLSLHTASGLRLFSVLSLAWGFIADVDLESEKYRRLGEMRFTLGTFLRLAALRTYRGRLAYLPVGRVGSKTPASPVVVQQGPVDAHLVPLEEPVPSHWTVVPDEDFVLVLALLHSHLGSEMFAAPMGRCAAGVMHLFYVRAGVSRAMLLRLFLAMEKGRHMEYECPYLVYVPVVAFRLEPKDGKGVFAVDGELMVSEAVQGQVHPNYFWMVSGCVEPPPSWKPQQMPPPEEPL
inactive: lapatinib -0.039 | pictilisib 0.001 | crizotinib -0.018 | [1] -0.028 | duvelisib 0.013 | gandotinib 0.033 | tozasertib 0.122 | doramapimod 0.073 | bafetinib -0.007 | [2] -0.041

TAPT1 (UniProt Q6NXT6)
Chain of UniProt Q6NXT6 (Q6NXT6 whole entry, looked up): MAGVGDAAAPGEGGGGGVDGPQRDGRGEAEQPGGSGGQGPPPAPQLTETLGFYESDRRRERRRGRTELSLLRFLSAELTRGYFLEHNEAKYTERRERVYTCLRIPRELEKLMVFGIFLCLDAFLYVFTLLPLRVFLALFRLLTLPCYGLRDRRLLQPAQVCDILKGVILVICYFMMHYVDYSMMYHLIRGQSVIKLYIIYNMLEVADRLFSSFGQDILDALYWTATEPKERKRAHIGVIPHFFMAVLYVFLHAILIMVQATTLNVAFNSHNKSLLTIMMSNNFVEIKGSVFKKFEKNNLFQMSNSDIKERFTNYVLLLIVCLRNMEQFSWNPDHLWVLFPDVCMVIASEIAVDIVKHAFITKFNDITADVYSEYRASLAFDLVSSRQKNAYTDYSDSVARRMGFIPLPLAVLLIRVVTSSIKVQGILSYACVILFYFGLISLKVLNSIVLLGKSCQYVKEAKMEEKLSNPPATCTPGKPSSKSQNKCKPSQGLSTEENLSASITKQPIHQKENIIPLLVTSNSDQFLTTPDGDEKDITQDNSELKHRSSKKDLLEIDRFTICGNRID
inactive: lapatinib -0.007 | pictilisib 0.025 | crizotinib -0.044 | [1] -0.196 | duvelisib 0.012 | gandotinib 0.057 | tozasertib 0.031 | doramapimod 0.024 | bafetinib 0.01 | [2] 0.093

SLC25A44 (UniProt Q96H78)
Chain of UniProt Q96H78 (Q96H78 whole entry, looked up): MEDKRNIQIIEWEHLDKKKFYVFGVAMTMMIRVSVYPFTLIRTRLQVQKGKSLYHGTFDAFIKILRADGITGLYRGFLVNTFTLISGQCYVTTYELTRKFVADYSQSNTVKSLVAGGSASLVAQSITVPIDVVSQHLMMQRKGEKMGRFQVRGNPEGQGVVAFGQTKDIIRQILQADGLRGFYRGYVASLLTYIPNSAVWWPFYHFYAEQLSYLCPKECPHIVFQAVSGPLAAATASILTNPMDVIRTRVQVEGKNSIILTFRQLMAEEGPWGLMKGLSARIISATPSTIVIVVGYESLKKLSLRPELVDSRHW
inactive: lapatinib -0.031 | pictilisib -0.014 | crizotinib -0.034 | [1] -0.069 | duvelisib 0.233 | gandotinib 0.047 | tozasertib -0.008 | doramapimod -0.01 | bafetinib -0.037 | [2] 0.166

STAU1 (UniProt O95793)
Chain of UniProt O95793 (O95793 whole entry, looked up): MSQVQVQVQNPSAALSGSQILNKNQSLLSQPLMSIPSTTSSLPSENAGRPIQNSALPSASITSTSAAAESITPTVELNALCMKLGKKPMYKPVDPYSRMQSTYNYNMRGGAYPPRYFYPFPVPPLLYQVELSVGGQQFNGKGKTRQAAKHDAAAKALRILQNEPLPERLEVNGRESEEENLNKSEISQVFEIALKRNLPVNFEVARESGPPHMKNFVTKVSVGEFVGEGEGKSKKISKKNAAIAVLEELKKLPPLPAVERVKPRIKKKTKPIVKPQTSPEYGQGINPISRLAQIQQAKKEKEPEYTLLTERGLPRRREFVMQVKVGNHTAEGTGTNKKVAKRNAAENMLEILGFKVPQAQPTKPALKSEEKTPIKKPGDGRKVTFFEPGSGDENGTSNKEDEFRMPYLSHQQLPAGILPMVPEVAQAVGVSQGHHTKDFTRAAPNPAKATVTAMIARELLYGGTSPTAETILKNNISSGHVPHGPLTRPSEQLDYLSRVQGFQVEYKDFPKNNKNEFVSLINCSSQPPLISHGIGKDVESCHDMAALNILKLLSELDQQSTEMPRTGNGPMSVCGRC
inactive: lapatinib -0.018 | pictilisib 0.03 | crizotinib 0.005 | duvelisib 0.019 | gandotinib -0.086 | tozasertib 0.014 | doramapimod 0.056 | bafetinib -0.089 | [2] -0.062
active: [1] 0.27

SLC25A25 isoform 3 (UniProt Q6KCM7)
inactive: lapatinib -0.004 | pictilisib 0.021 | crizotinib -0.039 | [1] 0.013 | duvelisib -0.014 | gandotinib -0.047 | tozasertib 0 | doramapimod 0.015 | bafetinib 0.013 | [2] 0.043

SMG5 (UniProt Q9UPR3)
inactive: lapatinib -0.038 | pictilisib 0.057 | crizotinib -0.007 | [1] 0.01 | duvelisib -0.006 | gandotinib -0.003 | tozasertib 0.019 | doramapimod -0.131 | bafetinib -0.035 | [2] -0.007

SKA2 (UniProt Q8WVK7)
Chain of UniProt Q8WVK7 (Q8WVK7 whole entry, looked up): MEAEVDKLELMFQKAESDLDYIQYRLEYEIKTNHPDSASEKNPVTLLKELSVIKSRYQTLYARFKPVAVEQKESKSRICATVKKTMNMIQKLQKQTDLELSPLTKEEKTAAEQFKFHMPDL
inactive: lapatinib 0.005 | pictilisib -0.004 | crizotinib 0.027 | [1] 0.048 | duvelisib -0.004 | gandotinib -0.029 | tozasertib 0.048 | doramapimod -0.09 | bafetinib -0.017 | [2] 0.009
